# Counter-ions that a name gives are not always drawn. The whole screen tested about 1,200 compounds, of which about 50 (4%) showed activity. The sample as a whole holds a higher share of actives than the screen did. A number with no mark means an inactive call. No stated cut-off is given here; in the data, all actives reach 1.3 or more but so do some inactives.
# Test system: Lgr5 (MarsCy1-Lgr5-EGFP, U2OS)
# Test: cell-surface Lgr5 expression (SCi1 fluorescence, background-subtracted) relative to WT DMSO (fold of DMSO control); higher = more Lgr5 at the plasma membrane, active = hit call of the paper
# Details: U2OS MarsCy1-Lgr5-EGFP stable; treatment time: overnight; 16 µM; library: Johns Hopkins Clinical Compound Library
row,Compound,cell-surface Lgr5 expression
1,COc1cccc2c1C(=O)c1c(O)c3c(c(O)c1C2=O)C[C@@](O)(C(=O)CO)C[C@@H]3O[C@H]1C[C@H](N)[C@@H](O)[C@H](C)O1 [Epirubicin],1.31
2,O=S(=O)([O-])[O-].[Cu+2] [Copper (II) sulfate],1.27
3,CCN1C(=CC=Cc2ccc3ccccc3[n+]2CC)C=Cc2ccccc21 [Quinaldine blue (Pinacyanol chloride)],1.53
4,CCCCNc1ccc(C(=O)OCCOCCOCCOCCOCCOCCOCCOCCOCCOC)cc1 [Benzonatate],1.08
5,O=C(O)c1ccc[n+]([O-])c1 [Oxiniacic acid (nicotinic acid n-oxide)],0.989
6,Cc1ccc(S(=O)(=O)NCl)cc1 [Chloramine-T hydrate],0.672
7,CCC(=O)Oc1ccc(/C(CC)=C(\CC)c2ccc(OC(=O)CC)cc2)cc1 [Diethylstilbestrol dipropionate],0.886
8,"O=P(O)(O)OC1C(OP(=O)(O)O)C(OP(=O)(O)O)C(OP(=O)(O)O)C(OP(=O)(O)O)C1OP(=O)(O)O (stereo not given) [Phytic acid, dodecasodium salt hydrate]",0.522
9,Br.N [Ammonium bromide],1.09
10,CC1CCC(NC(=O)N(CCCl)N=O)CC1 (stereo not given) [Semustine],1.06
11,C[C@@H]1C/C=C/C=C/C=C/C=C/[C@H](O[C@@H]2O[C@H](C)[C@@H](O)[C@H](N)[C@@H]2O)C[C@@H]2O[C@](O)(C[C@@H](O)C[C@H]3O[C@@H]3/C=C/C(=O)O1)C[C@H](O)[C@H]2C(=O)O [Natamycin (Pimaricin)],0.845
12,O=S(=O)([O-])[O-].O=S(=O)([O-])[O-].[Al+3].[Na+] [Aluminum sodium sulfate],0.71
13,O=P([O-])([O-])[O-].O=P([O-])([O-])[O-].[Ca+2].[Ca+2].[Ca+2] [Calcium phosphate tribasic],0.836
14,CC1=CC(=C(c2ccc(N)cc2)c2ccc(N)cc2)C=CC1=N [Basic fuchsin hydrochloride],1.12
15,CC1(C)S[C@@H]2[C@H](NC(=O)COc3ccccc3)C(=O)N2[C@H]1C(=O)O [Penicillin V (phenoxymethyl penicillinic acid)],1.08
16,CC1(C)S[C@@H]2[C@H](NC(=O)COc3ccccc3)C(=O)N2[C@H]1C(=O)O,0.694
17,NC[C@H]1O[C@H](O[C@H]2[C@H](O)[C@@H](O[C@H]3O[C@H](CO)[C@@H](O)[C@H](N)[C@H]3O)[C@H](N)C[C@@H]2N)[C@H](N)[C@@H](O)[C@@H]1O [Kanamycin B sulfate salt],0.875
18,CCNC(=O)CCC/C=C\C[C@@H]1[C@@H](/C=C/[C@@H](O)CCc2ccccc2)[C@H](O)C[C@@H]1O [Bimatoprost],1.06
19,C=C1c2c(Cl)ccc(O)c2C(O)=C2C(=O)[C@]3(O)C(O)=C(C(N)=O)C(=O)[C@@H](N(C)C)[C@@H]3[C@@H](O)[C@H]12.O=C(O)c1cc(S(=O)(=O)O)ccc1O [Meclocycline sulfosalicylate salt],0.705
20,Cc1scc2c1N(C(=O)CN1CCN(C)CC1)c1ccccc1NC2=O [Telenzepine],1.3 (active)
21,O=C([O-])CC(O)(CC(=O)[O-])C(=O)[O-].[Li+].[Li+].[Li+] [Tri-lithium citrate],1.06
22,Cc1cc(O)c(C(=O)N[C@@H](C(=O)N[C@@H]2C(=O)N3C(C(=O)O)=C(CSc4nnnn4C)CS[C@H]23)c2ccc(O)cc2)cn1 [Cefpiramide],0.869
23,CCSc1ccc2c(c1)N(CCCN1CCN(C)CC1)c1ccccc1S2 [Thiethylperazine malate],1.12

row,Compound,cell-surface Lgr5 expression
1,Cc1cc2c(OCC(CNC(C)(C)C)OC(=O)c3ccccc3)cccc2[nH]1 (stereo not given) [Bopindolol Maleate],1.3
2,C[n+]1c2cc(N)ccc2cc2ccc(N)cc21.Nc1ccc2cc3ccc(N)cc3nc2c1 [Acriflavine hydrochloride],1.44
3,CO[C@@H]1[C@@H](O[C@@H]2O[C@H](C)[C@@H](O[C@H]3C[C@@](C)(O)[C@@H](OC(=O)CC(C)C)[C@H](C)O3)[C@H](N(C)C)[C@H]2O)[C@@H](CC=O)C[C@@H](C)[C@@H](O)/C=C/C=C/C[C@@H](C)OC(=O)C[C@H]1OC(C)=O [Josamycin],1.1
4,O=c1[nH]c(=O)n([C@H]2C[C@H](O)[C@@H](CO)O2)cc1F [Floxuridine (5-fluorodeoxyuridine)],0.664
5,"Nc1nc(Cl)nc2c1ncn2[C@H]1C[C@H](O)[C@@H](CO)O1 [Cladribine (2-chloro,2-deoxyadenosine)]",0.832
6,Nc1ncn([C@H]2C[C@H](O)[C@@H](CO)O2)c(=O)n1 [Decitabine (5-aza-2-deoxycytidine)],1.47 (active)
7,CCN(CC)CC#CCOC(=O)C(O)(c1ccccc1)C1CCCCC1 (stereo not given) [Oxybutynin chloride],0.687
8,CCC(C(=O)OCCN(CC)CC)c1ccccc1 (stereo not given) [Butetamate (Butethamate)],1.2
9,CCN(CC)CCOCCOC(=O)C(CC)(CC)c1ccccc1 [Oxeladin citrate salt],1.48 (active)
10,Cc1cc(/C=C/c2ccc3cc(N(C)C)ccc3[n+]2C)c(C)n1-c1ccccc1 [Pyrvinium pamoate],1.09
11,"C[Se]CCC(N)C(=O)O [Seleno-D, L-methionine]",1.08
12,CC(=O)[C@H]1CC[C@H]2[C@@H]3C[C@H](C)C4=CC(=O)CC[C@]4(C)[C@H]3[C@@H](O)C[C@]12C [Medrysone (6-alpha-Methyl-11-beta-Hydroxyprogesterone)],1.27
13,C[C@]12CCC(=O)C=C1CC[C@@H]1[C@@H]2[C@@H](O)C[C@]2(C=O)[C@@H](C(=O)CO)CC[C@@H]12 [Aldosterone],1.55 (active)
14,CC(=O)O[C@]1(C(C)=O)CC[C@H]2[C@@H]3CCC4=CC(=O)CC[C@]4(C)[C@H]3CC[C@@]21C [Hydroxyprogesterone acetate (17alpha-Acetoxyprogesterone)],1.21
15,CCCCCC(=O)O[C@]1(C(C)=O)CC[C@H]2[C@@H]3CCC4=CC(=O)CC[C@]4(C)[C@H]3CC[C@@]21C [Progesterone caproate (17alpha-hydroxyprogesterone)],1.05
16,CC(=O)[C@@]1(O)CC[C@H]2[C@@H]3C[C@H](C)C4=CC(=O)CC[C@]4(C)[C@H]3CC[C@@]21C [6α-Methyl-17α-hydroxy-progesterone (Medroxyprogesterone)],1.45
17,CC1(C)O[C@@H]2C[C@H]3[C@@H]4C[C@H](F)C5=CC(=O)CC[C@]5(C)[C@H]4[C@@H](O)C[C@]3(C)[C@]2(C(=O)CO)O1,1.55 (active)
18,CC1(C)O[C@@H]2C[C@H]3[C@@H]4C[C@H](F)C5=CC(=O)C=C[C@]5(C)[C@H]4[C@@H](O)C[C@]3(C)[C@]2(C(=O)CO)O1 [Flunisolide],1.47 (active)
19,CC(=O)OCC(=O)[C@H]1CC[C@H]2[C@@H]3CCC4=CC(=O)CC[C@]4(C)[C@H]3CC[C@]12C,1.01
20,C[C@]12CCC(=O)C=C1CC[C@@H]1[C@@H]2[C@@H](O)C[C@@]2(C)[C@H]1CC[C@]2(O)C(=O)COC(=O)CCC(=O)O [Hydrocortisone hemisuccinate monohydrate],1.36 (active)
21,CC(=O)[C@H]1CC[C@H]2[C@@H]3CCC4=CC(=O)CC[C@]4(C)[C@H]3CC[C@]12C [Progesterone],1.16
22,CCCCCC(=O)O[C@]1(C(C)=O)CC[C@H]2[C@@H]3CCC4=CC(=O)CC[C@]4(C)[C@H]3CC[C@@]21C,1.11

# From the supplement of paper PMC4683952
